The values that follow come from PubChem BioAssay (NCATS).

Molecules are shown by their SMILES. Values without a mark were called inactive. Inconclusive results are not listed. Calls of active or inactive are those of the source. Unless noted, calls follow the shape of the full dose curve.

Assay [1] is described as follows: AP1 Signaling Pathway (AID 357; active = well fitted curve in either direction with a large enough effect, not every such curve was filed as active). The method, boiled down: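 AP-1-bla ME-180 cells with beta-lactamase reporter under AP-1 response element, stimulated with EC50 EGF; compounds titrated, 5 hours at 37 degrees Celsius. CCF4 read at 460/530 nm ratio; positive and negative modulators judged by AC50.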
Assay [2] concerns the target Cytochrome P450 1A2 (Homo sapiens) (UniProt P05177). Description: p450-cyp1a2 (AID 410). Also: potency is read from the fitted curve at half-maximal effect. The procedure, abridged: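 Luminescent demethylation readout: Luciferin-ME (100uM, equal to Km) turned over by 20nM CYP1A2 for 60 min at room temperature after NADPH regeneration addition, following 10 min compound preincubation. Normalization used 57 uM furafylline as full inhibition.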

Assay [3] is described as follows: NFAT Signaling Pathway (AID 444; active = well fitted curve in either direction with a large enough effect, not every such curve was filed as active;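 also: carbachol stimulus at about its EC50 of 1 µM final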). An excerpt: NCGC Assay Overview: The nuclear factor of activated T cells (NFAT) family of transcription factors has been found primarily in most immune system cells and some other non-immune cells. NFAT plays the immunomodulatory role, primarily in T-cell activation and differentiation. NFAT target genes are also involved in the regulation of apoptosis and differentiation in non-immune cell types. The NFAT sequence was engineered to the upstream of the ?-lactamase reporter gene and transfected into Jurkat cells with co-transfection of muscarinic receptor1 [provided by Invitrogen Corp]. When an extracellular stimulus, such as carbachol, binds to the GPCR M1 receptor, it stimulates a signaling cascade that activates NFAT response element and ?-lactamase expression by phosphorylating the NFAT binding protein. This cell based ?-lactamase reporter gene assay can accurately monitor any changes occurring along the NFAT pathway, and can be used for screening small molecule inhibitor or activator upon activation by carbachol EC50 concentration. A small molecular library were screened in a titration series resulting in AC50s (can be either IC50s or EC50s).
NCGC Assay Protocol Summary: The cells were prepared in RPMI 1640 medium containing 0.1% dialyzed FBS and 25 mM HEPES at 1.6 x 10^6cell/ml. The assay was performed in 1536-well plate format as follows: 5 ul of cell preparation 23 nl of compounds 1ul of carbachol (final concentration 1 uM) Briefly centrifuge the plates and incubate at 37 °C for 5 hours 1 ul of CCF4 dye mixture Incubate the plates at RT for 1 hour Read the plate in EnVision plate reader (Ex= 405nm, and Em1=460nm and Em2=530nm). The %Activity was determined from the ratio of 460nm/530nm. Data normalization and AC50 calculations were accomplished using GeneData software.

The nature of assay [4]: Cell Viability - BJ (AID 421).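 Also: potency is read from the fitted curve at half-maximal effect; cells exposed to compound for 40 hours at 37 °C before readout.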 Conditions: BJ fibroblast viability, qHTS. The procedure, abridged: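 Cytotoxicity in human BJ foreskin fibroblasts is scored as loss of cellular ATP after a 40-hour exposure, measured by luciferase luminescence. Controls are DMSO and 100 uM tamoxifen.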
Assay [5] in a line: Cell Viability - Jurkat (AID 426;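 active = dose-dependent loss of cell ATP signal giving a full or clear fitted curve, ranked by lower potency value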;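 also: potency is read from the fitted curve at half-maximal effect; cells exposed to compound for 40 hours at 37 °C before ATP read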). Particulars: qHTS. The method, boiled down: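 Cytotoxicity taken as drop in cellular ATP (CellTiter-Glo luminescence, 20 min room temperature) after 40 hr, 37C treatment of 5000 Jurkat Clone E6-1 cells per well; concentration-response fitted with Hill equation for AC50.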
On the technique in general: qHTS replaces the single test concentration by a dilution series.

A short description of assay [6]: Cell Viability - Hek293 (AID 427;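 active = compounds whose dose-response curve shows a full or clear partial loss of cell viability, called from curve shape rather than a numeric limit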;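 also: potency is read from the fitted curve at half-maximal effect; cells exposed to compound for 40 hours at 37 °C before reading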). Particulars: qHTS. The method, boiled down: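 qHTS, human embryonic kidney (adenovirus-transformed) cells; 40 hr cpd, 37 °C; CellTiter-Glo ATP luminescence. Norm: DMSO = 0, 100 uM tamoxifen = 100% inhibition. Hill-fit AC50.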
Assay [7] is described as follows: Cell Viability - HepG2 (AID 433).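 Also: potency is read from the fitted curve at half-maximal effect; cells exposed to compound for 40 hours.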 Particulars: qHTS. The method, boiled down:
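HepG2 cells, 1500 per well, treated 40 hr at 37 °C in complete medium; viability from intracellular ATP by CellTiter-Glo luminescence. Normalized to DMSO and 100 uM tamoxifen; AC50 from Hill fit of qHTS concentration-response.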

The nature of assay [8]: Cell Viability - MRC5 (AID 434).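 Also: potency is read from the fitted curve at half-maximal effect; cells exposed to compound for 40 hours at 37 °C; potency reflects cytotoxicity seen as loss of intracellular ATP.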 Conditions: MRC5 lung fibroblast viability, qHTS. The procedure, abridged: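 AC50 values come from Hill-equation fits of intracellular ATP loss, measured by CellTiter-Glo luminescence. Normal lung fibroblasts (MRC5) had 40 hr compound treatment at 37 C, normalized between DMSO and 100 uM tamoxifen.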
Assay [9] is described as follows: Cell Viability - SK-N-SH (AID 435).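 Also: potency is read from the fitted curve at half-maximal effect; compound exposure lasted 40 h at 37 °C.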 Particulars: SK-N-SH neuroblastoma cell viability qHTS. The procedure, abridged: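 SK-N-SH neuroblastoma cells (1500/well) treated 40 h at 37 °C in complete medium; viability read as cellular ATP by CellTiter-Glo luminescence. Normalized to DMSO and 100 uM tamoxifen; AC50 from Hill fits of qHTS concentration-response.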
Assay [10] has as its target Lysosomal acid glucosylceramidase (Homo sapiens) (UniProt P04062). Description: Glucocerebrosidase-p2 (AID 348; in the data active = potency below about 10 µM; also: potency is read from the fitted curve at half-maximal effect). Conditions: purified GBA, blue fluorogenic substrate, 40 min. The method, boiled down: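 Normal human glucocerebrosidase (0.2 nM) with blue fluorogenic substrate (80 uM final) in citrate/phosphate pH 5.9 with 10mM sodium taurocholate, 0.01% tween-20; 40 min RT, NaOH/glycine stop; fluorescence Ex 365/Em 440; AC50 from a titration from 0.6 nM upwards.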

Sequence of Cytochrome P450 1A2 (Homo sapiens) (P05177 whole entry, looked up): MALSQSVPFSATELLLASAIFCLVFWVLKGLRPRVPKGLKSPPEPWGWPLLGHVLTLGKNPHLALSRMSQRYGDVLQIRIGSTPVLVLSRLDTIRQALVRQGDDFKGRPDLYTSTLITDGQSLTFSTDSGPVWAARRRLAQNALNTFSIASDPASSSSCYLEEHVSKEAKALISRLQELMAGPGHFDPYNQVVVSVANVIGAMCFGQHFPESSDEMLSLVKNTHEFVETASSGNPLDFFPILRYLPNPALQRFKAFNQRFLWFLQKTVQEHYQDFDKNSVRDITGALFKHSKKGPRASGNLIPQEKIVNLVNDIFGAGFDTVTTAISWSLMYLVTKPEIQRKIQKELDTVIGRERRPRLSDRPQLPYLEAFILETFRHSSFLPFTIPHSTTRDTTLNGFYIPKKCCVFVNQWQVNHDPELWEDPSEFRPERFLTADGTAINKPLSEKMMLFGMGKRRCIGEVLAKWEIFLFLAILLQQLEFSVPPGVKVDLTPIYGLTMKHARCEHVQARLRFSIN
Sequence of Lysosomal acid glucosylceramidase (Homo sapiens) (P04062 whole entry, looked up): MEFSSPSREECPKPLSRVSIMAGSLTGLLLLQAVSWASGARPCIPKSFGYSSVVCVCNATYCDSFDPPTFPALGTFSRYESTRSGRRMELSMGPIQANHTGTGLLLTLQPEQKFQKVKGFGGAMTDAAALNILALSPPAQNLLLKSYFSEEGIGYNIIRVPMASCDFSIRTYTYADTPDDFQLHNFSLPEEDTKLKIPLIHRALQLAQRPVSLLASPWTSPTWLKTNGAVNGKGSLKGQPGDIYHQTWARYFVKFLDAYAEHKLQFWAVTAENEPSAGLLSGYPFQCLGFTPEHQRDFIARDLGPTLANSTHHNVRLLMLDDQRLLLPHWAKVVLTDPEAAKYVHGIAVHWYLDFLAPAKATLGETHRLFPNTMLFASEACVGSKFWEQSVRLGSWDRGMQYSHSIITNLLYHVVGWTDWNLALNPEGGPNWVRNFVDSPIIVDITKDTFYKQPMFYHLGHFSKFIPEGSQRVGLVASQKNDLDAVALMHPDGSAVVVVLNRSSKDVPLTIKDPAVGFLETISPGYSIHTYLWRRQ

For `COc1ccc2c(OC)c3ccoc3nc2c1OC`, the outcome in [1] and in [3] was inactive. In addition, the Potency in assay [2] was 0.0794 µM (active).
On to `Cc1ccc(N)cc1O`, for which the Potency in assay [4], in assay [5], in assay [6], in [7], in [8] and in [9] was > 92 µM throughout.
`Nc1ccccc1N`: the Potency in assay [4], in assay [6], in assay [7], in [8] and in [9] was > 92 µM in each case.
In the case of `CC(=O)O[C@@H]1CC(C)=C2[C@H]1[C@H](C)CC[C@H]2/C=C(\C)C(=O)O`, the Potency in [4], in assay [5], in assay [6], in assay [7], in assay [8] and in assay [9] was > 92 µM in each case.
As for `Cc1ccccc1CN1C2=NCCN2C(=O)C2=C1CCN(Cc1ccccc1)C2`, the Potency in assay [10] was > 11.4 µM. Besides, the call in [1] and in [3] was inactive. Also, the Potency result in [2] was “inactive”.
Regarding `COc1ccc(C[C@H](N)C(=O)N[C@@H]2[C@H](O)[C@H](n3cnc4c(N(C)C)ncnc43)O[C@@H]2CO)cc1`, the Potency result in assay [2] is “inactive”.
On to `O=C1NC(=O)C(c2cn(-c3ccccc3)nc2-c2ccc(F)cc2)N1` (configuration not stated), for which the outcome in assay [1] and in assay [3] was inactive.
